Laboratory results from PubChem BioAssay AID1159580 (chemical genetic matrix, 2015).
Hit rate of the full screen: of about 5,500 compounds, about 2,000 (36%) were called active. Roughly 18% stayed inconclusive and do not appear here. No stated cut-off is given here; in the data, active means normalized growth mostly below about 0.91 (no sharp cut-off); inconclusive means no clear call, values can overlap the other calls; inactive means mostly above about 0.92. This is one part of the list.

Test: chemical genetic growth profiling, strain panel (AID 1159580);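 further: tested at 20 µM; growth read once vehicle control cultures reached saturation at 30 °C; 1 = growth at the plate median or of vehicle wells; lower values mean less growth of the strain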
Settings: S. cerevisiae deletion strains, growth OD

Measured: normalized growth

CNC(=O)N(C)c1nnc(C(C)(C)C)s1
inactive: locus YAL013W, strain DEP1, hits give low values 1.01 | locus YAL021C, strain ccr4, hits give low values 0.935 | locus YAL026C, strain drs2, hits give low values 0.993 | locus YAL030W, strain snc1, hits give low values 1 | locus YBL061C, strain skt5, hits give low values 0.997 | locus YBR009C, strain hhf1, hits give low values 1.01 | locus YBR021W, strain FUR4, hits give low values 1.04 | locus YBR023C, strain chs3, hits give low values 0.994 | locus YBR171W, strain sec66, hits give low values 0.983 | locus YBR229C, strain ROT2, hits give low values 1.01 | locus YBR231C, strain swc5, hits give low values 1.02 | locus YBR279W, strain paf1, hits give low values 0.996 | locus YCL011C, strain gbp2, hits give low values 0.985 | locus YCL016C, strain dcc1, hits give low values 0.979 | locus YCL029C, strain bik1, hits give low values 1.01 | locus YCL069W, strain vba3, hits give low values 0.988 | locus YCR088W, strain abp1, hits give low values 0.988 | locus YDL005C, strain med2, hits give low values 0.982 | locus YDL035C, strain GPR1, hits give low values 1.02 | locus YDL040C, strain nat1, hits give low values 0.99 | locus YDL074C, strain BRE1, hits give low values 1.03 | locus YDL101C, strain DUN1, hits give low values 1.02 | locus YDL134C, strain PPH21, hits give low values 1.01 | locus YDL185W, strain tfp1, hits give low values 0.959 | locus YDL192W, strain arf1, hits give low values 1.01 | locus YDR001C, strain nth1, hits give low values 0.977 | locus YDR069C, strain doa4, hits give low values 0.988 | locus YDR101C, strain arx1, hits give low values 1.01 | locus YDR137W, strain rgp1, hits give low values 0.999 | locus YDR150W, strain NUM1, hits give low values 1.01 | locus YDR159W, strain sac3, hits give low values 1.03 | locus YDR162C, strain NBP2, hits give low values 1.01 | locus YDR195W, strain ref2 0.946 | locus YDR297W, strain sur2, hits give low values 1.02 | locus YDR318W, strain mcm21, hits give low values 1.02 | locus YDR334W, strain swr1, hits give low values 0.982 | locus YDR335W, strain msn5, hits give low values 0.995 | locus YDR388W, hits give low values 1.02 | locus YDR392W, strain spt3, hits give low values 1.02 | locus YDR502C, strain sam2, hits give low values 1.02 | locus YEL003W, strain gim4, hits give low values 0.989 | locus YEL037C, strain rad23, hits give low values 0.981 | locus YEL061C, strain CIN8 (second series), hits give low values 0.98 | locus YEL061C, strain CIN8, hits give low values 1.01 | locus YER015W, strain faa2, hits give low values 0.99 | locus YER016W, strain bim1, hits give low values 0.987 | locus YER110C, hits give low values 1.01 | locus YER111C, strain swi4, hits give low values 1 | locus YER155C, strain BEM2 (second series), hits give low values 1.02 | locus YER155C, strain BEM2, hits give low values 1.01 | locus YER167W, strain BCK2, hits give low values 1.02 | locus YFR010W, strain ubp6, hits give low values 0.969 | locus YGL078C, strain dbp3, hits give low values 1.01 | locus YGL086W, strain mad1, hits give low values 1.01 | locus YGL167C, strain pmr1, hits give low values 0.976 | locus YGL173C, strain kem1, hits give low values 1 | locus YGL227W, strain vid30, hits give low values 1 | locus YGL240W, strain doc1, hits give low values 1.03 | locus YGL248W, strain PDE1, hits give low values 1.01 | locus YGL253W, strain hxk2, hits give low values 0.991 | locus YGR078C, strain PAC10, hits give low values 1.02 | locus YGR135W, strain pre9, hits give low values 1.02 | locus YGR229C, strain SMI1, hits give low values 1.04 | locus YGR252W, strain gcn5, hits give low values 1.05 | locus YHR013C, strain ard1, hits give low values 0.972 | locus YHR027C, strain rpn1, hits give low values 0.993 | locus YHR030C, strain SLT2, hits give low values 1.01 | locus YHR079C, strain IRE1 (second series), hits give low values 1.03 | locus YHR094C, strain hxt1, hits give low values 1.01 | locus YHR129C, strain ARP1, hits give low values 0.998 | locus YHR142W, strain chs7, hits give low values 0.979 | locus YHR200W, strain rpn10, hits give low values 1.02 | locus YIL066C, strain RNR3, hits give low values 1.02 | locus YIL073C, strain SPO22, hits give low values 1.07 | locus YIL125W, strain kgd1, hits give low values 1.02 | locus YIR030C, strain dcg1, hits give low values 1.02 | locus YJL092W, strain hpr5, hits give low values 0.976 | locus YJL095W, strain BCK1 (second series), hits give low values 0.993 | locus YJL095W, strain BCK1, hits give low values 1.01 | locus YJL115W, strain asf1, hits give low values 0.973 | locus YJL129C, strain trk1, hits give low values 0.999 | locus YJL134W, strain LCB3, hits give low values 1.02 | locus YJL154C, strain vps35, hits give low values 0.976 | locus YJL164C, strain tpk1, hits give low values 0.998 | locus YJL166W, strain qcr8, hits give low values 1.02 | locus YJL168C, strain set2, hits give low values 1.02 | locus YJL187C, strain SWE1 (second series), hits give low values 1.01 | locus YJR043C, strain POL32, hits give low values 1.03
